Assay results as given in the supplement of paper PMC12632987.
Over roughly 2,300 sequences, “median log2 fold change of GCK-ALFA target abundance (FLAG IP / Myc IP barcode read proportion)” has its median near 0.095; the lowest 2% begin near -0.47. Many of the other results were omitted from the sample, so the lowest values are more common in it than they were.

B1: LC3A_147_452 (protein)
chain: ATYVITVDVLLRNDPELAERIEEEIKKIGEENGAEVEVEREEIQETPTTTEYFLRVTLKTTDEEKALKALQEVSELLDRTAEEHPESFLGAMISFEKIED
B2: LC3A_28_844 (protein)
chain: SKTEKDIKEALERAKRAAEEGKSEVITIKVYKGDTEEEINKIIETLEEIAEILKDLPNQAILIDFEEKIDEEHQNKIIDKAEEIEKKYPNITVIIALPEE
B3: LC3A_28_842 (protein)
chain: SKTEENIKKALAEAKEAAEKGESKVITLKVYKGDTEEEIDKIIETLEEIAEILKDLPNQAIIIEFEEPIDPEHQDKIIDKAEEIEKKYPNITVIIALPEE
B4: LC3A_28_846 (protein)
chain: SKTEEDIEKALKEAKEAAKKGEPAVIELKVYKGDTEEEIEKIIEALEEIAEILKDLPNQAILINFEEVIDEEHQNKILDKAEEIEKKYPNVTVIIALPEE
B5: LC3A_132_311 (protein)
chain: SEEKYKEIKEELEKKLKEAEKNIKDKEKVEKLLEEIRKLLEEAEEELSPEQVAELYDEVADRLWKLSQKALEAGQEDVALELDAAAIEAASRSLEAEKLI
B6: LC3A_free_46_2418 (protein)
chain: YRGIVEADLLGLTEEQVEEVIERVKEKAKRLEEEYGVKVEVEVEVEKNEDGTYFLRIKVTIEGEDREKVEKAANEVVDLLEKLADEYGAAMIISIEFEEL
B7: LC3A_147_515 (protein)
chain: MYEVDIDILVKREGEEEVLEELEEILEELREEGYEVEVLEKRIEREGDEVFIYVKVLIRAPTPEEAEKAVNRLISRLEELEEKHKDLILGSLISVEKIEP
B8: LC3A_147_484 (protein)
chain: MRVYVDVLVDDEETAEELVRLMEATVEELRAQGIRVELRVEIEEVEPGVYFVEIEVEIEAETEEEEQAAAQRVIDALEAFDEANKDRVLGTLISVEREER
B9: LC3A_132_312 (protein)
chain: MEEKYAEIKARLDALLDEAAANIKDKAKVQALLKEIKALLEEAEKELTPEQVAELYDYVADRLDALSQQALAAGQEDVALDLDAASIEAASRSLEAEKKI
B10: LC3A_free_8_2551 (protein)
chain: NSQEFAEKVSEIIDEAEEKVKKILTENGVDREKRLLLELLFGEIIIEVISLRDKSKEEIAKAAKEGLEEVKEEAESLDEETKAKVNAVIDEAEAKIEALL
B11: LC3A_28_1012 (protein)
chain: MSLIEATKKEAKAAIEEAKKGEDAFLEVTITEEATEEEVKEVLKIIEETAEEISKIPNVKLYVVIDFDGSQEKLDIITDRMEEIEKKYPNVSVVIAYDEK
B12: LC3A_28_1011 (protein)
chain: MSLIEKTKEEAKKAIEEAKKGEDAFLEVEITEEATEEEVKEVLEIIEETAEEISKIENVKLYIVVDFDGDQEKLDLITDGLEEIEEKYPNVSSIIAYDEK
B13: LC3A_28_1147 (protein)
chain: SAEVEAAKKQIDEDAEKDKNEEEVYLNVTITSSMTKEEVEEIMDHVEEVVEKLKDKKKIYVVVTFTEPVSQEVLDTALEKGDEIEKKFPKVDVIVALPEY
B14: LC3A_28_1155 (protein)
chain: SAEVEEAKKLIDEDAERDKDEEEVYLEVKITSSVTVEEAREIMDHVEEVVEKLKDKKKIYVVVTFEEPVSQEVLDEVLRRAEEIEEKFPNVDVIIALPED
B15: LC3A_28_1154 (protein)
chain: SANVEAAKKQIDEDAEKDKDEEEVYLNVTITSEDTVEEAKEIMEHVEEVVEKLKDKKKIYVVITFEEPVSQEVLDTVLEKAEEIEKKFPNVSVIIALPED
B16: LC3A_free_8_2523 (protein)
chain: ASQAFADAAVKILDELEEKLVKLLKEKGASRLDILEAELLVGSIIAEVISLVDESIEAILKSIKEGLEELVEELEEHKEEVTKLANEALKKIEEKAKELK
B17: LC3A_3_1539 (protein)
chain: LEEEIEAALALLREAGASEETLAAFREAAEALLERGYEEALRELIRETRELIDAPSELLLAFFEEVLALVRTSDLSEEELIAEIRRIARTTRNEAEIEEL
B18: LC3A_62_2043 (protein)
chain: MYLATVDVDILAKDEEAAEKIYEEIKKKLEELKKKDPNIKYEVKLDKENKYVSVTVTYEAETLEEAEKKAQEIEDELDEILEKNEDLIKAALISREITKL
B19: LC3A_28_882 (protein)
chain: SKALESAEKALEEVKKAVEAGDKEPLVLEVEAPSDEENTEKFLKLLEELAKEASKLPGVTIIVNIDSSVSQELRDKIIDKAEELEKKYPNVTIIIALPED
B20: LC3A_147_504 (protein)
chain: VKLEVYIDIITKNATEEVKEFVKEIEKELKEKGFEVKVKIKIEKLDEDTDYIEIEIEIKAETEEKAKEAANYIIDKFEEFEEKNKDKILGSLISVEIEKE
B21: LC3A_132_267 (protein)
chain: SEELFEEALEELKEILDKIVDLLKAGKDPSPAITELYNTALEYSEKLSLEETEELVEKTIEYAEKLFAERLDPNDVEARRTLDIIEMLLEGVLIEKELRS
B22: LC3A_132_266 (protein)
chain: SEELFEKALEELKEILDKIVEALKAGEDPSPLINELYEKAKEYAKKLSLEETEKLVEETIEYAEKLFKERLDPNDEEAIRTLDIIEMLLEGVLIEKELES
B23: LC3A_132_308 (protein)
chain: GEELAKKLIEIAKEALRLVKEDDSKEEEVLELLREAKELMEKLAKEASPELAAKTFEEVEEILIEISRLAAKKGWDEVSDEAFALAAEAAQLKSDAKKKL
B24: LC3A_free_46_2355 (protein)
chain: VKAEILIDLLHEDEEVLKKAVEEIKKAAKEIAKKYGLKVEIKEEISKLPDGSYYAEIEITLTGETKEKLEKAVTELINKIDEIAKKYNVAAIISYEIIEE
B25: LC3A_free_46_2426 (protein)
chain: VDIDVDLLLEGDDEEKLKAAVEEIKEAFKKIAEEYNAELEIEVEFSTDPDGNHFAHINIKITSDDLETQQKIANESIDSIDKIAEKYGVSYIISVDIEKK
B26: LC3A_17_554 (protein)
chain: SEELKEEIKRLLEELEALVEELEKYDPEAAKELRKKLEEAKKALEEGDLEEALKILKEVAEEAAERWDSLEHIDPERMSILSMEAEGLLIEALSLEEKLE
B27: LC3A_17_555 (protein)
chain: MEELKKELEELLKELEKLVKELEKYDPEAAKKLKEKLKEAKKALEKGDLKKALKILKEVAEEAAEVFDSLEHIDPELMSILSMEAEGLLIEALSLEEKLE
B28: LC3A_28_1027 (protein)
chain: SAAEKAIEKAREEARKQKAEGKDIYVTIEVTSSTTLEDAKTIVEGIREIVEEFKDEKNINIIIDVERGVSQEVIDTLADGAEEIEKEYPNVNIIIALEEE
B29: LC3A_127_175 (protein)
chain: ELEELLKKLLEVAEELSEELSKPDADLEEIERLVKEAIELAKKALELDPRAEPILEAAEEIKKQLEQYKKAPEEKKEELREHMEMLAESLIIEIESLLLR

Target: MAP1LC3A, Q9H492
Test: median log2 fold change of GCK-ALFA target abundance (FLAG IP / Myc IP barcode read proportion) (log2 ratio); each designed protein is fused to an ALFA-tag nanobody in HEK293 cells to bring the named protein to FLAG-tagged glucokinase (GCK); Myc marks an untargeted standard; higher = target protein stabilised (more abundant)
Conditions: target protein: 3xFLAG-MCP-GCK-ALFA reporter; HEK293 landing pad (RPLP)
In short: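 Sequencing of reverse-transcribed, amplified circular RNA barcodes from anti-FLAG and anti-Myc immunoprecipitates provided the readout for an ALFA-nanobody-fused binder library recombined into HEK293 landing-pad cells. Those cells were induced with 2 μg mL^−1 doxycycline, transfected with a plasmid expressing a FLAG-tagged target and a Myc-tagged standard, and lysed after 48 h. Target abundance is the per-binder median log2 ratio of FLAG to Myc barcode read proportions. Only barcodes at a proportion of ≥10^−7 in both replicates and binders with ≥3 barcodes per replicate were kept, with a 10^−6 pseudocount added before the two replicates were pooled.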

Compared with B1, B2 is lower in “median log2 fold change” value: -0.0647 for the first, -0.471 for the second.

B3 and B4 are within 0.2 log units of each other in “median log2 fold change” value: -0.297 for the first, -0.293 for the second.

B5 and B6 are within 0.2 log units of each other in “median log2 fold change” value: 0.256 for the first, 0.196 for the second.

First: B7
Second: B8
The “median log2 fold change” value of the first is higher: -0.205 for the first, -0.559 for the second.

First: B9
Second: B10
The “median log2 fold change” value of the first is higher: 0.361 for the first, -0.172 for the second.

Going from B11 to B12, the “median log2 fold change” value rises from -0.527 to -0.21.

B13 and B14 are within 0.2 log units of each other in “median log2 fold change” value: -0.475 for the first, -0.446 for the second.

B15 and B16 are within 0.2 log units of each other in “median log2 fold change” value: -0.142 for the first, -0.0394 for the second.

B17 and B18 are within 0.2 log units of each other in “median log2 fold change” value: 0.318 for the first, 0.16 for the second.

Compared with B19, B20 is lower in “median log2 fold change” value: -0.094 for the first, -0.32 for the second.

Going from B21 to B22, the “median log2 fold change” value rises from -0.528 to 0.165.

Going from B23 to B24, the “median log2 fold change” value falls from 0.14 to -0.335.

B25 and B26 are within 0.2 log units of each other in “median log2 fold change” value: 0.0526 for the first, 0.24 for the second.

First: B27
Second: B28
The “median log2 fold change” value of the first is lower: -0.476 for the first, 0.173 for the second.

B29 was tested, and the “median log2 fold change” value was 0.0944.
